# Experimental data: the supplement of paper PMC8728848
# About 410 targets per protein were measured; listed, in parts, are those with the strongest signals and a random draw of the rest.
# B1: CCL1 (Coprinopsis cinerea) (protein)
# chain: MDTQAKPPAGRYVIYNRVLSPNGEKLALTYPGYQREALTLTPLHHSANQIWILNNWDATTSSLTPETARNTQVGWGSGNVPIVLPPGNYVWTLASSAGGYIIQDGGKTVYWNAGEAVANTKVSIGGDNGLQARWIFERV
# Columns and labels:
# Assay in all cases: glycan array binding signal (z-score within array); higher = stronger binding
# Conditions in all cases: glycan notation: IUPAC condensed, linker removed
# [1] = molecular target: Fuc(a1-2)Gal(b1-3)GlcNAc6S
# Procedure, shortened: (§1)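 From the Consortium for Functional Glycomics database, 3228 arrays were curated, keeping only those whose protein sequence was available. Binding is given as a within-array Z-score averaged across arrays sharing a protein sequence and across linkers. Negative Z-scores can be read as non-binding.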
# [2] = molecular target: Fuc(a1-2)Gal(b1-3)[Fuc(a1-4)]GlcNAc(b1-2)Man(a1-3)[Fuc(a1-2)Gal(b1-3)[Fuc(a1-4)]GlcNAc(b1-2)Man(a1-6)]Man(b1-4)GlcNAc(b1-4)GlcNAc
# Procedure, shortened: as §1
# [3] = molecular target: Fuc(a1-2)Gal(b1-3)[Fuc(a1-4)]GlcNAc(b1-2)Man(a1-6)[Fuc(a1-2)Gal(b1-3)[Fuc(a1-4)]GlcNAc(b1-2)Man(a1-3)]Man(b1-4)GlcNAc(b1-4)[Fuc(a1-6)]GlcNAc
# Procedure, shortened: as §1
# [4] = molecular target: Fuc(a1-2)Gal(b1-3)[Fuc(a1-4)]GlcNAc(b1-3)[Gal(b1-4)GlcNAc(b1-6)]Gal(b1-4)Glc
# Procedure, shortened: as §1
# Fuc(a1-2)Gal(b1-4)Glc = molecular target: Fuc(a1-2)Gal(b1-4)Glc
# Procedure, shortened: as §1
# [5] = molecular target: Fuc(a1-2)Gal(b1-4)GlcNAc(b1-3)[Fuc(a1-2)Gal(b1-4)GlcNAc(b1-6)]GalNAc
# Procedure, shortened: as §1
# [6] = molecular target: Fuc(a1-2)Gal(b1-4)[Fuc(a1-3)]GlcNAc(b1-3)[Neu5Ac(a2-6)Gal(b1-4)GlcNAc(b1-6)]Gal(b1-4)Glc
# Procedure, shortened: as §1
# [7] = molecular target: Fuc(a1-2)Gal6S(b1-4)Glc6S
# Procedure, shortened: as §1
# [8] = molecular target: Fuc(a1-2)[Gal(a1-3)]Gal(b1-3)GlcNAc(b1-2)Man(a1-3)[Fuc(a1-2)[Gal(a1-3)]Gal(b1-3)GlcNAc(b1-2)Man(a1-6)]Man(b1-4)GlcNAc(b1-4)GlcNAc
# Procedure, shortened: as §1
# [9] = molecular target: Fuc(a1-2)[Gal(a1-3)]Gal(b1-4)[Fuc(a1-3)]GlcNAc
# Procedure, shortened: as §1
# [10] = molecular target: Fuc(a1-2)[GalNAc(a1-3)]Gal(b1-4)GlcNAc(b1-3)Gal(b1-4)GlcNAc
# Procedure, shortened: as §1
# [11] = molecular target: Fuc(a1-3)[Gal(b1-4)]GlcNAc(b1-2)Man(a1-3)[Fuc(a1-3)[Gal(b1-4)]GlcNAc(b1-2)Man(a1-6)]Man(b1-4)GlcNAc(b1-4)GlcNAc
# Procedure, shortened: as §1
# [12] = molecular target: Fuc(a1-3)[Gal(b1-4)]GlcNAc(b1-3)Gal(b1-3)[Fuc(a1-4)]GlcNAc
# Procedure, shortened: as §1
# [13] = molecular target: Fuc(a1-3)[Gal(b1-4)]GlcNAc(b1-4)Gal(b1-4)[Fuc(a1-3)]GlcNAc(b1-4)Gal(b1-4)[Fuc(a1-3)]GlcNAc
# Procedure, shortened: as §1
# [14] = molecular target: Fuc(a1-3)[GalNAc(b1-4)]GlcNAc
# Procedure, shortened: as §1
# [15] = molecular target: Fuc(a1-3)[GalNAc(b1-4)]GlcNAc6S
# Procedure, shortened: as §1
# [16] = molecular target: Fuc(a1-3)[GalNAc3S(b1-4)]GlcNAc
# Procedure, shortened: as §1
# [17] = molecular target: Gal(a1-3)Gal(b1-3)[Fuc(a1-4)]GlcNAc(b1-2)Man(a1-3)[Gal(a1-3)Gal(b1-3)[Fuc(a1-4)]GlcNAc(b1-2)Man(a1-6)]Man(b1-4)GlcNAc(b1-4)GlcNAc
# Procedure, shortened: as §1
# Gal(a1-4)GlcNAc = molecular target: Gal(a1-4)GlcNAc
# Procedure, shortened: as §1
# Gal(b1-3)Gal = molecular target: Gal(b1-3)Gal
# Procedure, shortened: as §1
# Gal(b1-3)Gal(b1-4)GlcNAc = molecular target: Gal(b1-3)Gal(b1-4)GlcNAc
# Procedure, shortened: as §1
# Gal(b1-3)GalNAc = molecular target: Gal(b1-3)GalNAc
# Procedure, shortened: as §1
# [18] = molecular target: Gal(b1-3)GlcNAc(b1-2)Man(a1-3)[Gal(b1-3)GlcNAc(b1-2)Man(a1-6)]Man(b1-4)GlcNAc(b1-4)GlcNAc
# Procedure, shortened: as §1
# [19] = molecular target: Gal(b1-3)GlcNAc(b1-3)Gal(b1-4)[Fuc(a1-3)]GlcNAc(b1-6)[Gal(b1-3)GlcNAc(b1-3)]Gal(b1-4)Glc
# Procedure, shortened: as §1
# [20] = molecular target: Gal(b1-4)GlcNAc(b1-2)Man(a1-3)[GlcNAc(b1-2)Man(a1-6)]Man(b1-4)GlcNAc(b1-4)GlcNAc
# Procedure, shortened: as §1
# [21] = molecular target: Gal(b1-4)GlcNAc(b1-2)Man(a1-6)Man(b1-4)GlcNAc(b1-4)GlcNAc
# Procedure, shortened: as §1
# [22] = molecular target: Gal(b1-4)GlcNAc(b1-2)[Gal(b1-4)GlcNAc(b1-6)]Man(a1-6)[Gal(b1-4)GlcNAc(b1-2)Man(a1-3)]Man(b1-4)GlcNAc(b1-4)GlcNAc
# Procedure, shortened: as §1
# [23] = molecular target: Gal(b1-4)GlcNAc(b1-6)GalNAc
# Procedure, shortened: as §1
# [24] = molecular target: Gal3S(b1-3)[Fuc(a1-4)]GlcNAc
# Procedure, shortened: as §1
# Gal3S(b1-4)GlcNAc = molecular target: Gal3S(b1-4)GlcNAc
# Procedure, shortened: as §1
binder,measurement,setting,value
B1,glycan array binding signal (z-score),[1],-0.097
same,glycan array binding signal (z-score),[2],-0.006
same,glycan array binding signal (z-score),[3],-0.148
same,glycan array binding signal (z-score),[4],-0.144
same,glycan array binding signal (z-score),Fuc(a1-2)Gal(b1-4)Glc,-0.127
same,glycan array binding signal (z-score),[5],-0.025
same,glycan array binding signal (z-score),[6],-0.142
same,glycan array binding signal (z-score),[7],-0.033
same,glycan array binding signal (z-score),[8],-0.131
same,glycan array binding signal (z-score),[9],-0.138
same,glycan array binding signal (z-score),[10],-0.161
same,glycan array binding signal (z-score),[11],0.237
same,glycan array binding signal (z-score),[12],1.7
same,glycan array binding signal (z-score),[13],1.68
same,glycan array binding signal (z-score),[14],8.48
same,glycan array binding signal (z-score),[15],13.6
same,glycan array binding signal (z-score),[16],7.46
same,glycan array binding signal (z-score),[17],-0.081
same,glycan array binding signal (z-score),Gal(a1-4)GlcNAc,-0.164
same,glycan array binding signal (z-score),Gal(b1-3)Gal,-0.15
same,glycan array binding signal (z-score),Gal(b1-3)Gal(b1-4)GlcNAc,-0.151
same,glycan array binding signal (z-score),Gal(b1-3)GalNAc,-0.163
same,glycan array binding signal (z-score),[18],-0.119
same,glycan array binding signal (z-score),[19],0.276
same,glycan array binding signal (z-score),[20],-0.106
same,glycan array binding signal (z-score),[21],-0.133
same,glycan array binding signal (z-score),[22],-0.131
same,glycan array binding signal (z-score),[23],-0.142
same,glycan array binding signal (z-score),[24],-0.116
same,glycan array binding signal (z-score),Gal3S(b1-4)GlcNAc,-0.123
